Source: PubChem BioAssay
Records with an inconclusive call do not appear. Activity calls are given as the source filed them.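 Rule for the calls, unless noted: active = binding below the plate cutoff, the plate median minus 3 SD, with a reading above zero; inconclusive = below the plate cutoff but reading exactly zero; inactive = the rest.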

How the values were obtained:
[1] = yeast TOR pathway RPL19A-GFP modulators, primary screen, cell-based, S. cerevisiae, multiplex flow cytometry (AID 1862; in the data active = percent of DMSO control GFP below about 86%;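 note: lower values mimic rapamycin by blocking the RPL19A rise seen in DMSO cells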); conditions: S. cerevisiae RPL19A-GFP strain, flow cytometry fluorescence, 3 h; at 10 µM; stronger effect = lower value
[2] = modulators of MEP2-GFP levels in yeast, primary screen, S. cerevisiae, multiplex flow cytometry (AID 1867;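 active = GFP response, as percent of the DMSO control, above the screen-wide mean plus 3 SD, about 139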;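 note: median GFP channel fluorescence of barcode-gated MEP2-GFP cells measured by flow cytometry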); conditions: S. cerevisiae MEP2-GFP strain, 3 h, at 10 µM, stronger effect = higher value, 100% means same as DMSO wells
[3] = modulators of CIT2-GFP expression in yeast, primary screen, S. cerevisiae, GFP fusion, multiplex flow cytometry (AID 1870;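 active = percent response above a set limit, the screen-wide mean plus 3 SD, cut at about 130% in these data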;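 note: barcoded CIT2-GFP strain pooled with four other GFP strains with rapamycin as positive control; median GFP fluorescence per well over plate mean of DMSO wells so 100% = DMSO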); conditions: 3 h, at 10 µM, stronger effect = higher value
[4] = modulators of LAP4-GFP expression in yeast, primary screen, S. cerevisiae, multiplex flow cytometry (AID 1873;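 active = GFP signal, as percent of the solvent control, above the screen mean plus 3 SD, about 149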); conditions: 3 h, at 10 µM, stronger effect = higher value
[5] = modulators of AGP1-GFP expression in yeast TOR pathway, primary screen, cell-based, multiplex flow cytometry, S. cerevisiae (AID 1887;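 active = GFP signal above the screen-wide mean plus 3 SD, that is over about 124.5% of the solvent control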;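 note: AGP1-GFP fusion strain of S. cerevisiae within a five-strain barcoded multiplex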); conditions: 3 h, at 10 µM, stronger effect = higher value
[6] = inhibitors of CD8+ T cell-vesicle binding, pilot screen, LFA-1/ICAM-1 modulator project, MLPCN validation set, flow cytometry (AID 2523;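 active = response below a set limit, under 55% cells CD8-positive and vesicle-bound, and CD8 cells' 90th-percentile brightness under 279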;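 for vesicle binding response: mean PE anti-B7-1 fluorescence of CD8+ cells relative to row control; 100% = QL9-loaded vesicles with DMSO vehicle in the same plate row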); conditions: 2C mouse CD8+ T cells, at 7 µM, stronger effect = lower value; double positive events: measured here: CD8+/vesicle+ event percentage
[7] = biological target: Integrin beta-1 (Homo sapiens) + Integrin alpha-4 (Homo sapiens) (UniProt P13612+P05556); experiment: inhibition of HUTS-21 binding to VLA-4, pilot screen, VLA-4 allosteric modulator project, U937 cells, HUTS-21 mAb, flow cytometry, validation set (AID 2674;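 active = inhibition above 50%, about 3 SD of the validation set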;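 note: antibody binding induced by the VLA-4 ligand LDV present at three times its Kd; 0% = LDV ligand with antibody and no compound and 100% = antibody without LDV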); conditions: HUTS-21 LIBS mAb binding, at 6.7 µM, stronger effect = higher value, binding induced by LDV ligand
Integrin beta-1 (Homo sapiens) + Integrin alpha-4 (Homo sapiens), sequence (P05556 whole entry, looked up): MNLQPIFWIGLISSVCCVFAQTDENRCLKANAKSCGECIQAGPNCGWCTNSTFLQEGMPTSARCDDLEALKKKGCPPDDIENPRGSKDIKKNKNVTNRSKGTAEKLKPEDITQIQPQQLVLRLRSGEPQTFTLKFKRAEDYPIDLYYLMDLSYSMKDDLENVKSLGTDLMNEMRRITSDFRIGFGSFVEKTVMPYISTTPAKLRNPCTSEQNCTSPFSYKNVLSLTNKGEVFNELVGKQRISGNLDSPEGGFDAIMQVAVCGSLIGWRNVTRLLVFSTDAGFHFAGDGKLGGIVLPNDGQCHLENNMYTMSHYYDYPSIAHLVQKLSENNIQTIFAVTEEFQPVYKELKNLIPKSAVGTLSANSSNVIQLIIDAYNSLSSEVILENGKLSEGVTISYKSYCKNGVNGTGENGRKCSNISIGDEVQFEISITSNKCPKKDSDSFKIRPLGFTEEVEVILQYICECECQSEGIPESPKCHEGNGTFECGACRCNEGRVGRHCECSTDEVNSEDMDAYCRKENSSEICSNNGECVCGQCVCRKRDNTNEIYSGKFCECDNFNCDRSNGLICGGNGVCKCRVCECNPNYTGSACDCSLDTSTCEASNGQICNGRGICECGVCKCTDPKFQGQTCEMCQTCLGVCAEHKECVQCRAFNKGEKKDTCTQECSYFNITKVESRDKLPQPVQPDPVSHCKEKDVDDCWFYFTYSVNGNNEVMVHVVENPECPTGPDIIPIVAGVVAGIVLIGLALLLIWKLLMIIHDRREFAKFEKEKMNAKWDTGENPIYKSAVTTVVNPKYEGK
Integrin beta-1 (Homo sapiens) + Integrin alpha-4 (Homo sapiens), sequence (P13612 whole entry, looked up): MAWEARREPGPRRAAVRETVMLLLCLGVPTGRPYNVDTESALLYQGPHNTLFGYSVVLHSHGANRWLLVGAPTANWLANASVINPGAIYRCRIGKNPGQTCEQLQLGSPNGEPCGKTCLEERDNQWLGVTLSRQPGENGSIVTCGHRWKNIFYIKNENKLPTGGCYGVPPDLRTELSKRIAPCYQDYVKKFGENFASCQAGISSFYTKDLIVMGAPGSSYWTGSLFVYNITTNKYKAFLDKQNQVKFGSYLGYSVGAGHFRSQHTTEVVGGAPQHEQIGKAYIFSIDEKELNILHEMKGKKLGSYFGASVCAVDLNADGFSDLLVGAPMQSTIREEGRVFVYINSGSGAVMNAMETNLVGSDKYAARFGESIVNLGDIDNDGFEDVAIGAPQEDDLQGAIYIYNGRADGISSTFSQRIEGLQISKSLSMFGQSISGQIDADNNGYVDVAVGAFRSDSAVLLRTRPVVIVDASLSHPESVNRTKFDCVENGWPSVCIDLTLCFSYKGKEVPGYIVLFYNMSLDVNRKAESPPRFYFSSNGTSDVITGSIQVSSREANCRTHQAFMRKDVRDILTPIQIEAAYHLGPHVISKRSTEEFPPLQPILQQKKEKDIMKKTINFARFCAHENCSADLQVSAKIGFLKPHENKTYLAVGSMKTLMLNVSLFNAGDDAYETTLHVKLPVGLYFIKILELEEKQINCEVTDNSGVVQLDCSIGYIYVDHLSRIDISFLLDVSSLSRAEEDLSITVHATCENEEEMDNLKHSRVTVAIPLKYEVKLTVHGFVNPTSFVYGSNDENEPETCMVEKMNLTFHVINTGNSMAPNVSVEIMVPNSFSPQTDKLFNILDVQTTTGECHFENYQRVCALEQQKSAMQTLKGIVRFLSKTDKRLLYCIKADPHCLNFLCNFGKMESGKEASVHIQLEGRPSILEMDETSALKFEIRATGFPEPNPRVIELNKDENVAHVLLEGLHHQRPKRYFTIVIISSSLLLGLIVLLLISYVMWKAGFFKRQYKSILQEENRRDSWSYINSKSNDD

[8] = superoxide lowering in aged yeast cells, pilot screen, validation compound set (AID 2706;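 active = superoxide response below 65% of plate, a cut near 3 SD across the whole screen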;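 note: yeast exposed to compound for one week at 30 degrees C before staining; 100% = mean of all compound wells on the same plate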); conditions: S. cerevisiae aging, superoxide DHE fluorescence; at 10 µM; stronger effect = lower value
[9] = biological target: Beta-adrenergic receptor kinase 1 (Homo sapiens) (UniProt P25098); experiment: GRK2 binders displacing RNA aptamer, biochemical, validation, human GRK2, bead flow cytometry (AID 488806;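 active = aptamer binding inhibition above 30%, about 3 SD of noise from non-fluorescent compounds; inactive = inhibition at or below 30%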); conditions: bead-bound GRK2, FAM-aptamer displacement, at 10 µM, stronger effect = higher value
Beta-adrenergic receptor kinase 1 (Homo sapiens), sequence (P25098 whole entry, looked up): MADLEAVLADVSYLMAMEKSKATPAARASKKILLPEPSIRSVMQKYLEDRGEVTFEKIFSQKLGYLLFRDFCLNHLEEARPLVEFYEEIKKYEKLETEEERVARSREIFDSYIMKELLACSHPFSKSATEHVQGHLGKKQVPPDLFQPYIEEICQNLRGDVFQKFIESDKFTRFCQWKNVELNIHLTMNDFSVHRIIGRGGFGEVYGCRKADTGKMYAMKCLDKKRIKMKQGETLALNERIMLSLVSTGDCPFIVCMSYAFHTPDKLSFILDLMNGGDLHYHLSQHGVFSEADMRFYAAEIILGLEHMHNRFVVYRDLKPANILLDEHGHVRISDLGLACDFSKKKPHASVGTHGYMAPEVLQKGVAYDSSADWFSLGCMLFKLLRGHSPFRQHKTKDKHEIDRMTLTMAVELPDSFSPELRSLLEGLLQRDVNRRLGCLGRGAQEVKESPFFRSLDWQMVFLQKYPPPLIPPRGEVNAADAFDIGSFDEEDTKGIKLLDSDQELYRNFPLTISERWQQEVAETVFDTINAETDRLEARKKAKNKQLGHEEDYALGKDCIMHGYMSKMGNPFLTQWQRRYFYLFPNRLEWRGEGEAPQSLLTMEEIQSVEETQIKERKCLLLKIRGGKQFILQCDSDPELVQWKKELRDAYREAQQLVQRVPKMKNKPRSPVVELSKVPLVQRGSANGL

[10] = biological target: Beta-2 adrenergic receptor (Homo sapiens) (UniProt P07550); experiment: beta2AR agonists driving receptor internalization, pilot screen, cell-based, FAP fluorogen, flow cytometry, validation set (AID 504459;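 active = percent response above 42, roughly 3 SD of non-fluorescent test compounds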;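 note: agonist-driven loss of surface beta2AR via internalization measured by FAP dye flow cytometry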); conditions: Am2.2-beta2AR cells, FAP surface receptor flow cytometry; at 10 µM; stronger effect = higher value
Beta-2 adrenergic receptor (Homo sapiens), sequence (P07550 whole entry, looked up): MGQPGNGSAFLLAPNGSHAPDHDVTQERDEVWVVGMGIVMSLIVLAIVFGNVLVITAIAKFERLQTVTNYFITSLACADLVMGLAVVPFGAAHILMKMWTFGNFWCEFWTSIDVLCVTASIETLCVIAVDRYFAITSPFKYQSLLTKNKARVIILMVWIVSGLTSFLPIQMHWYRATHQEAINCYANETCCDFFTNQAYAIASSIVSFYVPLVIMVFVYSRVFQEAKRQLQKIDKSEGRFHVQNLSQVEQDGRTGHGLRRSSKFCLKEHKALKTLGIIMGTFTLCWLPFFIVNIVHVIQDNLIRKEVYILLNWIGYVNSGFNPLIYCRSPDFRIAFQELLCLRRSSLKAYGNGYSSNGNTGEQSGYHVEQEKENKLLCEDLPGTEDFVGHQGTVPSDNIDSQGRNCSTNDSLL

[11] = biological target: AP-2 complex subunit beta (Homo sapiens) (UniProt P63010); experiment: inhibitors of arrestin peptide binding to AP2, pilot screen, biochemical, validation set, GST-AP2 beads, flow cytometry (AID 504541;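 active = inhibition above 54%, about 3 SD of non-fluorescent compounds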;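 note: AP2 carries R879A mutation and is captured from E. coli lysate; bead-bound FITC arrestin peptide fluorescence measuring arrestin peptide binding to AP2; 0% = DMSO wells and 100% = excess unlabeled arrestin peptide control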); conditions: FITC arrestin peptide, at 10 µM, stronger effect = higher value, AP2 beta2 appendage fragment, R879A mutant
AP-2 complex subunit beta (Homo sapiens), sequence (P63010 whole entry, looked up, the tested form may be a part, one chain of several): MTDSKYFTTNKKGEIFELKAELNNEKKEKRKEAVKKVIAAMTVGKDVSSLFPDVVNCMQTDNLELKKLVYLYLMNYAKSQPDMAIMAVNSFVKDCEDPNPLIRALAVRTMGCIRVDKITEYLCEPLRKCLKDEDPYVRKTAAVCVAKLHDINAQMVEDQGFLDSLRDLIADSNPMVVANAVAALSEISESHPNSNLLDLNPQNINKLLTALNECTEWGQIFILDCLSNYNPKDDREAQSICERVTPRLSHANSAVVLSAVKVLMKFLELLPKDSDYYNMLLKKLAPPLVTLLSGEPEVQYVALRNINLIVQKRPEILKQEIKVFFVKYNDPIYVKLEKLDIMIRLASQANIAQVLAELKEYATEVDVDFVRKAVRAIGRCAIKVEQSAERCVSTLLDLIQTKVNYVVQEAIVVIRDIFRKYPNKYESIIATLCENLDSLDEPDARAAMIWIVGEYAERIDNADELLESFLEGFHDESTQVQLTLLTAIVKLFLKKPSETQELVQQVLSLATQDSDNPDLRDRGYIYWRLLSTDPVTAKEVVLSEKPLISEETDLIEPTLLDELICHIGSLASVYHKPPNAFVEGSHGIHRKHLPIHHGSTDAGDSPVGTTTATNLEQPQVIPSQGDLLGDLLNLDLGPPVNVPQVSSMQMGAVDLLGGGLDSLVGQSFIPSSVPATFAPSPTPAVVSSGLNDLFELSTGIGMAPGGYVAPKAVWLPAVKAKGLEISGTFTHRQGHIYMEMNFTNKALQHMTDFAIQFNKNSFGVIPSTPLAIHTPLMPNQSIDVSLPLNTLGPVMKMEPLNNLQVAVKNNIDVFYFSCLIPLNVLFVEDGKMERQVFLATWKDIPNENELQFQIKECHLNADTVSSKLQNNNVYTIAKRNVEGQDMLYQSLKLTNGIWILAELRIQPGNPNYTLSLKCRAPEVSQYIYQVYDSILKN

[12] = yeast V-ATPase proton transport modulators, S. cerevisiae, pHLuorin, HTS validation (AID 504600; in the data active = response above about 15%;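 note: plate controls were DMSO for no effect and reference compound for full effect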); conditions: S. cerevisiae pHLuorin cytosolic pH, at 10 µM, stronger effect = higher value
[13] = system: anti-desmoglein-3 scFv antibody binding to human DSG3; experiment: inhibitors of anti-DSG3 scFv binding to DSG3, pilot screen, biochemical, validation compound set, bead-based, flow cytometry (AID 588368); conditions: Protein G beads, DSG3-Fc, scFv-GFP binding, at 10 µM, stronger effect = lower value;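 note: signal is the median channel fluorescence of bead-bound GFP antibody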
[14] = inhibitors of fungal efflux pumps CDR1, CDR2, MDR1, pilot screen, validation compound set, multiplex, phenotypic (AID 588506;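 active = efflux inhibition above 0.42, the validation set average plus 4 SD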;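 note: Nile Red retained in cells so higher fluorescence means more efflux inhibition; 0 = negative control wells and 1 = enniatin B 25 µM full block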); conditions: S. cerevisiae pump-expressing triplex, Nile Red efflux flow cytometry; at 10 µM; stronger effect = higher value; the pumps come from Candida albicans
[15] = biological target: ATP-binding cassette sub-family B member 6 (Homo sapiens) (UniProt Q9NP58); experiment: ABCB6 transporter inhibitors, pilot screen, K562-ABCB6 cells, flow cytometry, validation set (AID 588550;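 active = inhibition above the screen-wide mean plus 3 SD, about 51%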;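 note: 0% = DMSO wells and 100% = benzethonium chloride 70 µM positive control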); conditions: K562-ABCB6 porphyrin accumulation, 1 h, at 10 µM, stronger effect = higher value
ATP-binding cassette sub-family B member 6 (Homo sapiens), sequence (Q9NP58 whole entry, looked up): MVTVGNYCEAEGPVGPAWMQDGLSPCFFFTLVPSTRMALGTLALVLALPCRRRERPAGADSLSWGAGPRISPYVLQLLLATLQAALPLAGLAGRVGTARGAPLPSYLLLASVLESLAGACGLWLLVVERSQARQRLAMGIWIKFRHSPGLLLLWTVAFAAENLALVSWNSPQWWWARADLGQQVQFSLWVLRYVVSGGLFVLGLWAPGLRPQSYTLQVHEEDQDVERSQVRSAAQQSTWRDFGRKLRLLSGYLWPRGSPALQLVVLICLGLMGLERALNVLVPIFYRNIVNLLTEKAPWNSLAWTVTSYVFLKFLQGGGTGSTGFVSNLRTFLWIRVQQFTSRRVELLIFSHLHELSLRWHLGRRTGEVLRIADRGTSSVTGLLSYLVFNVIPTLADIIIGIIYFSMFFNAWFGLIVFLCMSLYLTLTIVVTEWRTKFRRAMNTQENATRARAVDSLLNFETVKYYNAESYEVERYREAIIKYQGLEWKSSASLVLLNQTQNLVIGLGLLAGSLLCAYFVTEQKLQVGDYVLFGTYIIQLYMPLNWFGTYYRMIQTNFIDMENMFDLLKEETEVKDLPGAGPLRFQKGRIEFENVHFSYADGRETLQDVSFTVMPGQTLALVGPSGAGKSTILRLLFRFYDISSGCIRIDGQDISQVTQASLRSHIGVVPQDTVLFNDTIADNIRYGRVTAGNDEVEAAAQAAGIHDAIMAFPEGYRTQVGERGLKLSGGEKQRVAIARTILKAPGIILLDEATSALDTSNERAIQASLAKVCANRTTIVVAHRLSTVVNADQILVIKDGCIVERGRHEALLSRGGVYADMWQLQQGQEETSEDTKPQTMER

[16] = promoters of myeloid differentiation in arrested cells, primary screen, cell-based, GFP/MAC1 double positive, flow cytometry, validation set (AID 588685;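 active = differentiation response of at least 50%, scaled between solvent and reference control, from cells with both markers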;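 note: compound exposure lasts four days before antibody staining and flow analysis; 0% = DMSO wells and 100% = 5 µM fulvestrant positive control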); conditions: ER-HoxA9 marrow cells, stronger effect = higher value, normalized: vehicle 0, fulvestrant 100

O=C(O)CCCCCN=C1CCc2ccccc2N1
63.5%: double positive events [6]
inactive: percent of DMSO control GFP [1] 93% | GFP response vs DMSO [2] 132% | percent response of DMSO control [3] 101% | GFP response vs DMSO [4] 80.9% | GFP response, % of DMSO [5] 90.5% | vesicle binding response [6] 163% | inhibition [7] 10.3% | superoxide response (% of plate) [8] 118% | aptamer binding inhibition [9] 2% | response [10] -6.38% | inhibition [11] 4% | response [12] -0.07% | binding (% of control) [13] 98.7% | efflux inhibition (fraction of control) [14] 0.3 | inhibition [15] 9% | differentiation response [16] 0%

Cc1ccc(N2C(=O)c3ccccc3C2=O)cc1C
inactive: percent of DMSO control GFP [1] 105% | GFP response vs DMSO [2] 104% | percent response of DMSO control [3] 107% | GFP response vs DMSO [4] 99.1% | GFP response, % of DMSO [5] 94.8% | vesicle binding response [6] 121% | inhibition [7] 6.95% | superoxide response (% of plate) [8] 99.1% | aptamer binding inhibition [9] 3% | response [10] -0.69% | inhibition [11] -6.64% | response [12] 0.36% | binding (% of control) [13] 101% | efflux inhibition (fraction of control) [14] 0.24 | inhibition [15] 0% | differentiation response [16] -3.11%
63.4%: double positive events [6]

CC(C)OC(=O)C1C2C=CC3(CN(CC4CCCO4)C(=O)C13)O2 (stereo not drawn)
58.9%: double positive events [6]
inactive: percent of DMSO control GFP [1] 99.1% | GFP response vs DMSO [2] 104% | percent response of DMSO control [3] 98.6% | GFP response vs DMSO [4] 117% | GFP response, % of DMSO [5] 102% | vesicle binding response [6] 152% | inhibition [7] -4.52% | superoxide response (% of plate) [8] 100% | aptamer binding inhibition [9] 1% | response [10] 1.99% | inhibition [11] -4.29% | response [12] -0.97% | binding (% of control) [13] 98% | efflux inhibition (fraction of control) [14] 0.19 | inhibition [15] 7% | differentiation response [16] -16.8%

NNC(=O)c1cc(O)c(O)c(O)c1
inactive: percent of DMSO control GFP [1] 105% | GFP response vs DMSO [2] 88.8% | percent response of DMSO control [3] 114% | GFP response vs DMSO [4] 96% | GFP response, % of DMSO [5] 106% | vesicle binding response [6] 149% | inhibition [7] -1.49% | superoxide response (% of plate) [8] 93.7% | aptamer binding inhibition [9] 4% | response [10] -4.68% | inhibition [11] 12% | response [12] 1.02% | binding (% of control) [13] 91.2% | efflux inhibition (fraction of control) [14] -0.1 | inhibition [15] 5% | differentiation response [16] -2.69%
59%: double positive events [6]

COc1cc(NC(=S)NN2CCN(C)CC2)cc(OC)c1OC
inactive: percent of DMSO control GFP [1] 105% | GFP response vs DMSO [2] 108% | percent response of DMSO control [3] 116% | GFP response vs DMSO [4] 92% | GFP response, % of DMSO [5] 106% | vesicle binding response [6] 240% | inhibition [7] 7.85% | superoxide response (% of plate) [8] 91.4% | aptamer binding inhibition [9] 3% | response [10] -10.5% | inhibition [11] -10.5% | response [12] 2.58% | binding (% of control) [13] 105% | efflux inhibition (fraction of control) [14] -0.04 | inhibition [15] 13% | differentiation response [16] 5.13%
62.3%: double positive events [6]

CCOC(=O)c1ccc(N2C(=O)C(CC(=O)NC)N(CCc3ccc(OC)c(OC)c3)C2=S)cc1 (stereo not drawn)
inactive: percent of DMSO control GFP [1] 103% | GFP response vs DMSO [2] 99.9% | percent response of DMSO control [3] 101% | GFP response vs DMSO [4] 104% | GFP response, % of DMSO [5] 98.8% | vesicle binding response [6] 248% | inhibition [7] 6.85% | superoxide response (% of plate) [8] 113% | aptamer binding inhibition [9] 5% | response [10] 5.49% | inhibition [11] -11.1% | response [12] 0.17% | binding (% of control) [13] 103% | efflux inhibition (fraction of control) [14] 0.26 | inhibition [15] 4% | differentiation response [16] -1.12%
59.4%: double positive events [6]

O=C(Nc1ncc2c(n1)CC(c1ccco1)CC2=O)c1ccco1 (stereo not drawn)
inactive: percent of DMSO control GFP [1] 93.9% | GFP response vs DMSO [2] 113% | percent response of DMSO control [3] 95.8% | GFP response vs DMSO [4] 132% | GFP response, % of DMSO [5] 95.7% | vesicle binding response [6] 187% | inhibition [7] -11.3% | superoxide response (% of plate) [8] 102% | aptamer binding inhibition [9] 6% | response [10] -16% | inhibition [11] 1.11% | response [12] -0.72% | binding (% of control) [13] 99.1% | efflux inhibition (fraction of control) [14] 0.01 | inhibition [15] 1% | differentiation response [16] -18.4%
55%: double positive events [6]

COc1ccccc1CCn1cnc2c3cc(C)ccc3n(C)c2c1=O
inactive: percent of DMSO control GFP [1] 100% | GFP response vs DMSO [2] 106% | percent response of DMSO control [3] 105% | GFP response vs DMSO [4] 108% | GFP response, % of DMSO [5] 98.8% | vesicle binding response [6] 138% | inhibition [7] -27.9% | superoxide response (% of plate) [8] 94.8% | aptamer binding inhibition [9] -1% | response [10] -8.23% | inhibition [11] 9.65% | response [12] -3.34% | binding (% of control) [13] 101% | efflux inhibition (fraction of control) [14] -0.31 | inhibition [15] -9% | differentiation response [16] -14.8%
56.6%: double positive events [6]

Cc1oncc1C(=O)Nc1ccc(C(F)(F)F)cc1
inactive: percent of DMSO control GFP [1] 95.7% | GFP response vs DMSO [2] 98.6% | percent response of DMSO control [3] 101% | GFP response vs DMSO [4] 124% | GFP response, % of DMSO [5] 105% | vesicle binding response [6] 171% | inhibition [7] 3.99% | superoxide response (% of plate) [8] 101% | aptamer binding inhibition [9] 10% | response [10] -21.8% | inhibition [11] -2.96% | response [12] 6.73% | binding (% of control) [13] 96% | efflux inhibition (fraction of control) [14] -0.04 | inhibition [15] -7% | differentiation response [16] -4.99%
57.4%: double positive events [6]
